Source: the supplement of paper PMC7411054
Counter-ions that a name gives are not always drawn.

Tests used:
Assay in all cases: lowest phenotypically active concentration; higher = less potent
Conditions in all cases: treatment time: 24 h
[1] = test system: A549-CANX-COX4
Procedure, shortened: (§1)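 The reporter lines, fifteen in total and built by gene editing in A549, HepG2 and WPMY1 cells, used BFP for segmentation alongside GFP and RFP/FusionRed markers. Each was treated at 0.3, 1, 3 or 9 µM for 24 h in four wells and then imaged live, with live-cell features normalised to solvent control wells. Deviation meant ≥3 of 4 wells beyond the 95th percentile of control Euclidean distances; reproducibility meant a median replicate Pearson correlation above the 95th percentile of non-replicates. Only conditions meeting both were scored as phenotypically active.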

[2] = test system: A549-TP53BP1-CLTA
Procedure, shortened: as §1

[3] = test system: HepG2-ACTB-RAB5A
Procedure, shortened: as §1

[4] = test system: HepG2-CANX-COX4
Procedure, shortened: as §1

[5] = test system: HepG2-GM130-SQSTM1
Procedure, shortened: as §1

[6] = test system: HepG2-TP53BP1-CLTA
Procedure, shortened: as §1

[7] = test system: HepG2-TUBA1B-RELA
Procedure, shortened: as §1

[8] = test system: WPMY1-TP53BP1-CLTA
Procedure, shortened: as §1

[9] = test system: WPMY1-ACTB-RAB5A
Procedure, shortened: as §1

[10] = test system: WPMY1-TUBA1B-RELA
Procedure, shortened: as §1

SMILES: CC(C)(C)c1cc(/C=C(\C#N)C(N)=S)cc(C(C)(C)C)c1O
- lowest phenotypically active concentration [1]: 9 µM
- lowest phenotypically active concentration [2]: 9 µM
- lowest phenotypically active concentration [3]: 9 µM
- lowest phenotypically active concentration [4]: 9 µM
- lowest phenotypically active concentration [5]: 9 µM
- lowest phenotypically active concentration [6]: 9 µM
- lowest phenotypically active concentration [7]: 9 µM
- lowest phenotypically active concentration [8]: 9 µM

SMILES: CC(C)(C)c1ccc(S(=O)(=O)/C=C/C#N)cc1
- lowest phenotypically active concentration [5]: 9 µM
- lowest phenotypically active concentration [7]: 9 µM
- lowest phenotypically active concentration [8]: 9 µM

SMILES: COC(=O)C1=CO[C@@H](C)[C@H]2CN3CCc4c([nH]c5ccccc45)[C@@H]3C[C@H]12 [Ajmalicine hydrochloride]
- lowest phenotypically active concentration [1]: 9 µM
- lowest phenotypically active concentration [3]: 9 µM
- lowest phenotypically active concentration [4]: 9 µM
- lowest phenotypically active concentration [6]: 9 µM

SMILES: Cc1cccc(C)c1OCC(C)N (centres undefined) [mexiletine]
- lowest phenotypically active concentration [1]: ≤ 0.3 µM
- lowest phenotypically active concentration [2]: ≤ 0.3 µM
- lowest phenotypically active concentration [3]: ≤ 0.3 µM

SMILES: CCOC(=O)C1=C[C@]2(CC)CCCN3CCc4c(n1c1ccccc41)[C@@H]32 [Vinpocetine]
- lowest phenotypically active concentration [3]: 9 µM

SMILES: Cc1cccc(CN2CCN(C(c3ccccc3)c3ccc(Cl)cc3)CC2)c1 (centres undefined) [Meclizine dihydrochloride]
- lowest phenotypically active concentration [7]: 9 µM

SMILES: C[C@@H]1CCN(C(=O)CC#N)C[C@@H]1N(C)c1ncnc2[nH]ccc12
- lowest phenotypically active concentration [4]: 9 µM
- lowest phenotypically active concentration [5]: 9 µM
- lowest phenotypically active concentration [6]: 9 µM

SMILES: N=C1NC(=O)/C(=C\c2ccc(O)cc2)S1 [Mirin]
- lowest phenotypically active concentration [9]: 9 µM

SMILES: Cc1cc(C(C)Nc2ccccc2)c2nc(N3CCOCC3)cc(=O)n2c1 (centres undefined)
- lowest phenotypically active concentration [3]: 9 µM

SMILES: Cc1cccc(-c2n[nH]cc2-c2ccc(F)c(-c3cnn(CCO)c3)c2)n1
- lowest phenotypically active concentration [4]: 9 µM
- lowest phenotypically active concentration [6]: 9 µM
- lowest phenotypically active concentration [9]: 9 µM
- lowest phenotypically active concentration [8]: 9 µM
- lowest phenotypically active concentration [10]: 9 µM

SMILES: O=c1c(-c2ccc(O)cc2)coc2cc(O)cc(O)c12 [Genistein]
- lowest phenotypically active concentration [2]: 9 µM
- lowest phenotypically active concentration [9]: 9 µM
- lowest phenotypically active concentration [8]: 9 µM
- lowest phenotypically active concentration [10]: 9 µM

SMILES: N=C(N)NC(=N)NCCc1ccccc1 [phenformin]
- lowest phenotypically active concentration [1]: 9 µM

SMILES: O=c1cc(N2CCOCC2)oc2c(-c3ccccc3)cccc12
- lowest phenotypically active concentration [2]: 9 µM
- lowest phenotypically active concentration [3]: 9 µM
- lowest phenotypically active concentration [5]: 9 µM
- lowest phenotypically active concentration [6]: 9 µM
- lowest phenotypically active concentration [7]: 9 µM
- lowest phenotypically active concentration [9]: 9 µM
- lowest phenotypically active concentration [8]: 9 µM

SMILES: CCOC(=O)N1CCC(=C2c3ccc(Cl)cc3CCc3cccnc32)CC1 [loratadine]
- lowest phenotypically active concentration [4]: 3 µM

SMILES: O=C(O/N=C1\c2ccccc2-c2nc3ccccc3nc21)c1ccco1
- lowest phenotypically active concentration [9]: 9 µM
- lowest phenotypically active concentration [8]: 9 µM
- lowest phenotypically active concentration [10]: 3 µM

SMILES: Cc1c[nH]c2ncnc(-c3ccc(NC(=O)N(CCO)c4ccccc4)cc3)c12
- lowest phenotypically active concentration [10]: 9 µM

SMILES: O=C(Nc1ccccc1)N1CCN(c2nc(-c3ccccc3)ns2)CC1
- lowest phenotypically active concentration [4]: 9 µM
- lowest phenotypically active concentration [6]: 9 µM
- lowest phenotypically active concentration [7]: 9 µM

SMILES: CC(C)N(CCCNC(=O)Nc1ccc(C(C)(C)C)cc1)C[C@H]1O[C@@H](n2ccc3c(N)ncnc32)[C@H](O)[C@@H]1O
- lowest phenotypically active concentration [3]: 9 µM
- lowest phenotypically active concentration [5]: ≤ 0.3 µM
- lowest phenotypically active concentration [6]: 1 µM
- lowest phenotypically active concentration [7]: ≤ 0.3 µM
- lowest phenotypically active concentration [10]: 3 µM

SMILES: COc1cc(-c2cn(C)c(=O)c3cnccc23)c(OC)cc1CN(C)C
- lowest phenotypically active concentration [2]: 9 µM
- lowest phenotypically active concentration [3]: 9 µM
- lowest phenotypically active concentration [5]: 9 µM
- lowest phenotypically active concentration [7]: 9 µM
- lowest phenotypically active concentration [10]: 9 µM

SMILES: Nc1ncnc2c1ncn2[C@@H]1O[C@H](CO)[C@@H](O)[C@H]1O [Adenosine]
- lowest phenotypically active concentration [3]: 9 µM

SMILES: CC1=C(/C=C/C(C)=C/C=C/C(C)=C/C(=O)O)C(C)(C)CCC1 [isotretinoin]
- lowest phenotypically active concentration [4]: ≤ 0.3 µM
- lowest phenotypically active concentration [8]: 3 µM

SMILES: COc1ccc(CC2c3cc(OC)c(OC)cc3CC[N+]2(C)CCC(=O)OCCCCCOC(=O)CC[N+]2(C)CCc3cc(OC)c(OC)cc3C2Cc2ccc(OC)c(OC)c2)cc1OC (centres undefined) [Atracurium besilate]
- lowest phenotypically active concentration [4]: 9 µM
- lowest phenotypically active concentration [5]: 3 µM
- lowest phenotypically active concentration [9]: 3 µM

SMILES: Clc1ccc(C(c2ccc(Cl)cc2)[n+]2ccn(CC(OCc3ccc(Cl)cc3Cl)c3ccc(Cl)cc3Cl)c2)cc1 (centres undefined) [Calmidazolium chloride]
- lowest phenotypically active concentration [3]: 3 µM
- lowest phenotypically active concentration [7]: 3 µM
- lowest phenotypically active concentration [10]: 3 µM

SMILES: O=c1c(O)c(-c2ccc(O)cc2)oc2cc(O)cc(O)c12 [Kaempferol]
- lowest phenotypically active concentration [8]: 9 µM

SMILES: C[C@H](NC(=O)[C@@H](O)c1cc(F)cc(F)c1)C(=O)N[C@@H]1C(=O)N(C)c2ccccc2-c2ccccc21
- lowest phenotypically active concentration [4]: 1 µM
- lowest phenotypically active concentration [9]: ≤ 0.3 µM

SMILES: Cc1c(C)c2c(c(C)c1O)CC[C@@](C)(CCC[C@H](C)CCC[C@H](C)CCCC(C)C)O2 [Tocopherol (R,S)]
- lowest phenotypically active concentration [4]: 3 µM

SMILES: CC(C)[C@@H](C)/C=C/[C@@H](C)[C@H]1CC[C@H]2C3=CC=C4C[C@@H](O)CC[C@]4(C)[C@H]3CC[C@]12C [Ergosterine]
- lowest phenotypically active concentration [5]: 9 µM

SMILES: O=C(/C=C/c1ccc(O)cc1)c1ccc(O)cc1O [Isoliquiritigenin]
- lowest phenotypically active concentration [5]: 9 µM
- lowest phenotypically active concentration [8]: 9 µM

SMILES: c1ccc(-c2n[nH]cc2-c2ccnc3ccccc23)nc1
- lowest phenotypically active concentration [4]: 9 µM
- lowest phenotypically active concentration [5]: 9 µM
- lowest phenotypically active concentration [6]: 9 µM
- lowest phenotypically active concentration [9]: 9 µM

SMILES: CC1(C)CCC(C)(C)c2cc(C(O)C(=O)Nc3ccc(C(=O)O)cc3F)ccc21 (centres undefined)
- lowest phenotypically active concentration [4]: 9 µM

SMILES: O=c1cc(N2CCOCC2)oc2c1ccc1ccccc12
- lowest phenotypically active concentration [10]: 9 µM

SMILES: Cc1cc(C)c(C)c(S(=O)(=O)Nc2ccc(N3CC[C@H](C(=O)O)C3)c3ccccc23)c1C
- lowest phenotypically active concentration [5]: 9 µM

SMILES: CCOc1ccc2nc(S(N)(=O)=O)sc2c1 [ethoxzolamide]
- lowest phenotypically active concentration [5]: 9 µM
